# Results published in PubChem BioAssay (NCI).
# About 83,000 compounds went through this panel and 20% of them were active in at least one assay; those are over-represented in the sample as a whole.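 Results are percent growth after 48 hours of single-concentration exposure. 100 means growth as in untreated cells, lower positive values show inhibition; negative values down to -100 show cell death.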 A number with no mark means an inactive call. Calls of active or inactive are those of the source. Rule for the calls: active = growth percent below 10; inactive = the rest.
# Test system: RPMI-8226 leukemia
# Assay: NCI-60 one-dose screen, 48 h (100 = growth as untreated, 0 = no growth, -100 = all killed)
# Settings: 10 µM
row,SMILES,growth
1,CCC(=O)Nc1nnc(Cc2ccc(OC)c(OC)c2)s1,15.6%
2,NC(=O)c1cc(Cl)ccc1NC(=O)COc1ccccc1,44.5%
3,CCC12CCC3c4ccc(O)cc4CCC3C1CC(O)C2O (stereo not given),89%
4,O=C1NC(=S)S/C1=C\c1cccc([N+](=O)[O-])c1,62.8%
5,CCCCCn1c(=N)n(CC(O)COc2cccc(C)c2)c2ccccc21 (stereo not given),-10.8% (active)
6,Cn1c2ccccc2c2nn(C(=O)c3ccccc3)c(=O)nc21,98.7%
7,N#CC1=C(N)Oc2cc(N)ccc2C1c1ccc(F)cc1 (stereo not given),81.6%
8,COc1ccc(-c2c3c(N)c4c(nc3nc3c2c(C)nn3-c2ccccc2)CCCCC4)cc1,-4.18% (active)
9,CC(C)OC1=C(Cl)C(=O)c2ccccc2C1=O,24.5%
10,O=c1[nH]c(-c2ccccn2)nc2sc3c(c12)CCCCCC3,39.4%
11,COc1c(O)c2c3c(c1OC)-c1ccccc1CC3N(S(=O)(=O)c1ccc(C)cc1)CC2 (stereo not given),90.9%
12,COc1cc(-c2nc3ccccc3o2)cc(CN2CCN(c3ccccc3)CC2)c1O,53.2%
13,O=C1/C(=C/c2ccccc2F)CNC/C1=C\c1ccccc1F,-27.8% (active)
14,CN([N-]C(=O)CC(=O)[N-]N(C)C(=S)c1ccccc1)C(=S)c1ccccc1.[Cu+2],-13.7% (active)
15,COC(=O)c1ccc(C(=O)Nc2ccccc2N)cc1,12.6%
16,FC(F)(F)c1cc(CNc2ncc(Br)c(Cl)n2)cc(C(F)(F)F)c1,88.5%
17,COc1ccc(NC(=O)COc2ccccc2)c(C(N)=O)c1,11.9%
18,Cn1c2ccccc2c2nn(Cc3ccccc3)c(=O)nc21,101%
19,CCCCNNC(=O)c1ccc(Br)cc1,17.8%
20,Cc1nc2cc(Nc3nc(Nc4ccc(F)cc4)nc(-c4cccs4)n3)ccc2n1Cc1ccccc1,-0.339% (active)

row,SMILES,growth
1,Cc1ccc(C2SCC(=O)N2NC(=O)c2[nH]c3ccc(F)cc3c2-c2ccccc2)cc1 (stereo not given),86.7%
2,O=S(=O)(OCCO)c1ccccc1,103%
3,Cc1ccc(S(=O)(=O)N2CCc3ccc(O)c4c3C2CCc2ccccc2-4)cc1 (stereo not given),95.8%
4,Cc1nc2cc(Nc3nc(N4CCOCC4)nc(N4CCN(C)CC4)n3)ccc2n1Cc1ccccc1,102%
5,Clc1ccc(C2=NN(c3ccccc3)[C@H](c3cn(-c4ccccc4)nc3-c3ccccc3)C2)cc1,112%
6,COc1cccc(OC)c1OC(=O)c1ccccc1,96.1%
7,CCSc1nnc2c3cc(Br)ccc3n(C)c2n1,104%
8,Cc1nn(-c2ccccc2)c2nc3nc4c(c(N)c3c(-c3ccc(Cl)cc3)c12)CCCC4,93%
9,Cc1ccc(S(=O)(=O)N(c2ccc(Cl)cc2)c2ccc(Br)cc2C(=O)O)cc1,108%
10,Cc1ccc2c(c1)c(Sc1ccc(C(=O)NO)cc1)c1n2CN(C)CC1,1.92% (active)
11,COc1cc(CNCCCN2C(=O)c3ccc4c5c(ccc(c35)C2=O)C(=O)N(CCCNCc2cc(OC)c(OC)c(OC)c2)C4=O)cc(OC)c1OC,-18.5% (active)
12,CCCCCCCCCCCC(=O)[O][Sn]([CH2]CCC)([CH2]CCC)[CH2]CCC,-34% (active)
13,COc1cc(NC(=O)COc2ccccc2)c(C(N)=O)cc1OC,9.18% (active)
14,C=CC(=O)N1CC2(CCC(n3nc(-c4ccc(Oc5ccccc5)cc4)c4c(N)ncnc43)CC2)C1,-56% (active)
15,CC(=O)OC[C@H](O)[C@@]1(O)CC[C@H]2[C@@H]3CCC4=CC(=O)CC[C@]4(C)[C@H]3[C@@H](O)C[C@@]21C,89.8%
16,Cc1ccc(S(=O)(=O)N2CCc3ccc(O)c4c3C2Cc2cc(Cl)ccc2-4)cc1 (stereo not given),93.8%
17,COc1cc(/C=C/C(=O)C(=Cc2ccc(F)c(F)c2)C(=O)/C=C/c2ccc(O)c(OC)c2)ccc1O,19.9%
18,CCOC(=O)c1cc2c(n(C)c1=O)-c1cnn(-c3ccc(OC)cc3)c1CC2,89.1%
19,Cc1ccc(S(=O)(=O)N2CCc3ccc(O)c4c3C2Cc2ccc3c(c2-4)OCO3)cc1 (stereo not given),27.4%
20,O=C(Nc1nc2ccccc2[nH]1)C(=O)Nc1nc2ccccc2[nH]1,90.8%
